Most compounds without a hit are left out; they make up all but 1.4% or so of the library.
PV pol inh – poliovirus RNA polymerase inhibition; % elongation, % (compound at 16.7 µg/mL); P03300; poliovirus polymerase elongation, fluorescence polarization; hits give low values; 150,000 compounds, 0.66% hits; AID 588519; in the data active = % elongation below about 90%
Target sequence (P03300 1749-2209 limits assumed): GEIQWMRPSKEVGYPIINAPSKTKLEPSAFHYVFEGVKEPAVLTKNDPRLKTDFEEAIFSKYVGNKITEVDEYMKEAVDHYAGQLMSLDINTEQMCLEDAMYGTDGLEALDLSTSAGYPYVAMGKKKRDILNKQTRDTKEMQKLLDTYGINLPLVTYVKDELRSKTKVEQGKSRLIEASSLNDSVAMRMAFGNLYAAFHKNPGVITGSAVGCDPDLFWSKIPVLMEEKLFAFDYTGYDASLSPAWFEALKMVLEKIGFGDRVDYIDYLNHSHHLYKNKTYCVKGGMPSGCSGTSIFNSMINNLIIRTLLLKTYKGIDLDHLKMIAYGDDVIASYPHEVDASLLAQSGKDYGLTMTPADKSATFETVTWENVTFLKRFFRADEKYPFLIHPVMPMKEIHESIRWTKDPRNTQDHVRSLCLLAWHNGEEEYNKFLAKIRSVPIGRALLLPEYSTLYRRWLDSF
Mtb MbtI inh – blocks the Mycobacterium tuberculosis siderophore enzyme MbtI. P9WFX0. purified MbtI enzyme, fluorescence intensity read-out. inhibition, % (test concentration not listed). 100,000 compounds, 0.89% hits. AID 493033; in the data active = inhibition mostly above about 56%, no sharp cut-off; inactive = mostly below about 77%
Mtb MenB inh – inhibitors of Mycobacterium tuberculosis MenB enzyme; MenB enzyme assay, absorbance read-out; inhibition, % (concentration not given with the values); 100,000 compounds, 0.43% hits; AID 540299; in the data active = inhibition above about 21%, passing the limit was not always enough
Active calls of the source: *; x = not tested or not shown.

SMILES | PV pol inh | Mtb MbtI inh | Mtb MenB inh
O=C(Nc1ccccc1C(=O)NCc1ccco1)c1ccc(Cl)cc1 | 102.0 | -12.7 | -26.6
CN(C)C1CCS(=O)(=O)C1 (stereo not drawn) | 102.0 | -12.6 | -36.0
CCc1ccc(C(=O)CSc2cccc[n+]2[O-])cc1 | 104.0 | 46.0 | x
O=C(NCCN1CCOCC1)c1cc2n(n1)CCCN(Cc1ccc(Cl)cc1)C2=O | 99.0 | -10.4 | -3.0
CC(C)N1CC(C(=O)N2CCN(Cc3ccccc3)CC2)CC1=O (stereo not drawn) | 101.0 | -1.2 | -0.1
O=c1[nH]snc1N1CCOCC1 | x | 2.4 | x
O=C(Cc1coc2cc(O)ccc12)OCC(=O)c1ccc2[nH]c(=O)[nH]c2c1 | 72.0* | -6.7 | -12.2
O=c1[nH]snc1N1CCCCC1 | 64.0* | 42.6 | 13.1
O=C1N=C(N2CCOCC2)SC1=C1CCCCC1 | 101.0 | -4.2 | -20.0
N#Cc1ccc(C(=O)OCc2ccccc2)cc1 | 102.0 | -15.4 | x
COC(=O)c1cc(OC)c(OC)cc1NC(=O)C(C)C | 102.0 | 62.7 | -23.1
Nc1cccc2cccc(C(=O)O)c12 | 89.0* | -7.1 | x
Cc1cccc(-c2n[nH]c(=S)n2C2CCCCC2)c1 | 100.0 | -5.0 | -36.3
N#CCSc1nc(-c2cccs2)cc(-c2cccs2)c1C#N | 101.0 | 14.8 | 9.6
COc1ccc(-c2noc(N(C)c3ccccc3)n2)cc1 | 106.0 | -16.0 | -16.1
c1ccc(CSC2=NCCS2)cc1 | x | -9.2 | x
Fc1ccc(NC(=S)Nc2ccccc2)cc1 | 103.0 | x | -3.2
S=c1[nH]c2ccc(Cl)cc2o1 | 100.0 | 64.3* | -52.6
CS(=O)(=O)c1nc(-c2ccc(Br)cc2)n[nH]1 | 100.0 | 89.7* | 14.9
FC(F)(F)c1cc2[nH]c(=S)[nH]c2cc1Cl | 95.0 | 35.4 | -28.7
O=c1c(-c2ccc(I)cc2)[n+]([O-])c2ccccc2n1O | 101.0 | 43.0 | -114.1
COc1ccc(C(=O)n2c3c(c(=O)n2-c2ccccc2)Cc2ccc(OC)cc2O3)cc1 | 101.0 | 0.2 | 54.0*
COc1cc(NCCCC(C)N)c2ncccc2c1 (stereo not drawn) | 35.0* | 4.5 | -9.2
Cc1nc(C(=O)Nc2ccc(Cl)cc2)sc1C(=O)Nc1ccc(Cl)cc1 | 69.0* | 64.5* | 5.2
CCc1ccc(NC(=O)CCCn2c(=O)c3cccn3c3ccccc32)cc1 | 101.0 | -2.3 | 9.2
SMILES | PV pol inh | Mtb MbtI inh | Mtb MenB inh
CC(C)C(=O)Nc1cccc2nsnc12 | 103.0 | x | 0.7
O=c1[nH]c2ccccc2n1Cc1ccccc1 | 101.0 | 2.8 | -22.4
CCCN1CCN(CCCNC(=O)c2cc3c(Cl)nc4ccccc4c3s2)CC1 | 67.0* | x | x
CC(Sc1n[nH]c(N)n1)C(=O)Nc1ccccc1 (stereo not drawn) | 104.0 | 2.7 | 6.1
O=c1[nH]c(CN2CCOCC2)nc2c1oc1ccccc12 | x | -0.6 | x
O=C(CC(Sc1ccc(Br)cc1)C(=O)O)c1ccc(Cl)cc1 (stereo not drawn) | 85.0* | x | 25.8
CCC(C)(CC(=O)O)CC(=O)Nc1ccc(NC(C)=O)cc1 (stereo not drawn) | 100.0 | -2.9 | 12.8
O=C1OCCC1Sc1ncc(C(F)(F)F)cc1Cl (stereo not drawn) | 102.0 | 0.3 | -5.6
O=C1CSc2nnc(C3COc4ccccc4O3)n2N1 (stereo not drawn) | 95.0 | 85.0* | -54.8
c1ccc2c(c1)OC1(CCCCC1)O2 | 104.0 | -4.6 | -39.2
Brc1ccc2ncnc(NCCCN3CCOCC3)c2c1 | 103.0 | 3.2 | -5.2
Cc1csc(NC(=O)C(C)(C)Br)n1 | 102.0 | -3.1 | x
Nn1c(SCCC(=O)O)nnc1-c1ccccc1 | 104.0 | -9.2 | -12.7
COC(=O)c1c(NC(=O)C(F)(F)F)sc2c1CCCC2 | 88.0* | x | -20.1
Cc1c(C(=O)N2CCC(C)CC2)oc2ccc(S(=O)(=O)N3CCCCC3)cc12 | 101.0 | -32.0 | -10.8
N#Cc1ccc(Sc2ccc(C#N)c(C#N)c2)cc1C#N | 100.0 | 100.2* | -52.6
CSc1ccc(S(=O)(=O)N(C)C)cc1 | 101.0 | -13.1 | -10.1
O=C1c2ccccc2C(=O)N1Cc1ccco1 | 103.0 | 0.7 | -6.8
S=c1[nH]ccn1CCc1ccccc1 | 103.0 | x | -15.1
CC1(C)OC(=O)C(=CNC(CCC(=O)O)C(=O)O)C(=O)O1 (stereo not drawn) | 102.0 | 4.2 | -0.6
CSc1sc(C(=O)Sc2ccccc2)cc1S(=O)(=O)C(C)C | 82.0* | -7.0 | -7.6
COc1ccc(CCN2CC(=O)N3CCCC(C4=CC(=O)C=CC4=O)=C3C2=O)cc1OC | 95.0 | 98.8* | -13.2
COc1ccccc1-n1nnc(C(=O)N2CCCC2)c1N | 102.0 | -0.5 | 31.4*
COC(OC)(OC)c1cc2ccccc2c(=O)[nH]1 | 104.0 | 34.0 | 5.8
C=CCn1c(COc2ccc(CC)cc2)nnc1SCc1nc2sc(C)c(C)c2c(=O)[nH]1 | 106.0 | 11.3 | -12.6
SMILES | PV pol inh | Mtb MbtI inh | Mtb MenB inh
CCOC(=O)c1c(NC(=O)c2cc(-c3ccc4c(c3)OCO4)on2)sc2c1CCCC2 | 96.0 | 57.2 | -44.3
O=C(NCCCN1CCCC1)c1cc2c(Cl)nc3ccccc3c2s1 | 94.0 | -4.5 | -3.3
O=C(N/N=C/c1ccccc1)N/N=C/c1ccccc1 | 100.0 | -13.5 | -20.9
O=C(COC(=O)/C=C/c1ccc(Br)o1)Nc1ccccc1 | 104.0 | -4.0 | x
O=C1CC(N2CCCC2)C(=O)N1c1ccccc1 (stereo not drawn) | 103.0 | 62.5* | -13.3
CCOc1ccc(OCCCCN(C)C)cc1 | 101.0 | 1.4 | -29.5
CCOC(=O)C1CCCN(C(=O)C2c3cc(OC)c(OC)cc3C(=O)N(C)C2c2ccc(OC)cc2)C1 (stereo not drawn) | 100.0 | 9.6 | -13.8
N#CCCN1C(=O)NC(Cc2ccccc2)(c2ccccc2)C1=O (stereo not drawn) | 102.0 | -4.2 | 4.2
CC(Sc1ccccn1)C(=O)Nc1ccc(S(N)(=O)=O)cc1 (stereo not drawn) | 102.0 | 12.0 | -8.5
CCCNC(=O)COc1ccc(OC)cc1 | 104.0 | -11.8 | -13.3
O=C(O)CNC(=S)N(Cc1ccccc1)Cc1cccnc1 | 102.0 | 4.3 | 11.9
COc1ccc(/C(C#N)=C/c2ccc3c(c2)OCO3)cc1OC | 100.0 | 1.4 | -60.6
CC(CC(=O)O)C(=O)c1ccc(Cl)cc1 (stereo not drawn) | 103.0 | -14.0 | x
N#CC1=C2SCN(CCCc3ccccc3)CN2C(=O)CC1c1ccc(Cl)cc1 (stereo not drawn) | 102.0 | 41.1 | -10.5
Cc1csc(Nc2ccccc2)n1 | 95.0 | 72.1* | x
COc1cc(N)c(/C(N)=N/O)cc1OC | x | 5.5 | x
CN1C(=O)C(C(N)=O)=C(N)C12CCCC2 | 105.0 | -7.6 | -30.5
C=CCn1c(-c2ccncc2)n[nH]c1=S | 100.0 | 69.6* | 8.3
Cc1ccc2[nH]c(=S)oc2c1 | 99.0 | 61.3* | -27.7
O=C1CC(=O)c2ccc3c4c(ccc1c24)C(=O)CC3=O | 90.0 | 92.8* | -251.6
O=c1c(Cl)c[nH]n(-c2ccccc2)c1=O | 100.0 | 8.2 | 8.3
Cc1ccc(N2C(=O)CC(NCC(=O)O)C2=O)c(C)c1 (stereo not drawn) | 101.0 | -7.1 | 1.8
Cc1ccc(C(=O)CC(C(=O)O)N2CCN(C)CC2)cc1 (stereo not drawn) | 104.0 | x | 31.0*
CCCCn1c(=S)[nH]c2sc3c(c2c1=O)CCCC3 | 100.0 | 1.9 | -46.5
O=C(CSc1nnnn1Cc1ccccc1)c1ccccc1 | 101.0 | -2.5 | -27.8
SMILES | PV pol inh | Mtb MbtI inh | Mtb MenB inh
C=CCn1c(N)cc(=O)nc1SC(C)C(=O)Nc1cccc(Cl)c1 (stereo not drawn) | 100.0 | -0.5 | -12.9
O=C1NC(=Nc2ccc(F)cc2)CS1 | 95.0 | 78.1* | -35.1
COc1ccc(Cl)cc1NC1=NC2CS(=O)(=O)CC2S1 (stereo not drawn) | 99.0 | 63.0* | -16.6
CCc1nc(Nc2ccc(F)c(Cl)c2)c2c3c(sc2n1)CCCC3 | 85.0* | x | x
CC(C)N(C(=O)CSc1ccc(Br)cc1)c1ccccc1 | 102.0 | 1.0 | x
CCc1nnc(Cn2nnc3c(=O)[nH]c(C(=O)Nc4ccc(C)cc4)nc32)s1 | 86.0* | 16.5 | -89.1

Screening data deposited in PubChem by ICCB-Longwood Screening Facility, Harvard Medical School.
